Only a selection was taken, and hits are over-represented in it overall.
ER stress death – ER stress cell death inhibition; CSM14.1 thapsigargin ER stress survival, ATP luminescence; relative survival (cellular ATP), % at 15 µg/mL (by protocol); hit rate 0.33% among 48,000;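 active means survival measured by cellular ATP above 50% at 15 µg/ml in the first screen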;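 further: cell death triggered by about 15 µM thapsigargin; ATP read 24 h after thapsigargin was added; plate controls were thapsigargin with DMSO for no effect and DMSO without thapsigargin for full effect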
Starred values were filed as active, the others as inactive.

SMILES	ER stress death
CCOc1ccccc1C(C1=C(O)CC(C)(C)CC1=O)C1C(=O)CC(C)(C)CC1=O (stereo not drawn)	5.2
COc1ccc(/C(N)=N/OC(=O)c2ccc(Cl)cc2Cl)cc1	-4.6
COc1cc(OC)cc(C(=O)N2CCN(Cc3ccccn3)CC2)c1	0.5
CCN(CC)c1ccc(Nc2nc(-c3c(C)nc4sccn34)cs2)cc1	23.9
COc1cc(Cl)cc(/C=N/NC(=O)/C(=C\c2ccc3c(c2)OCO3)NC(=O)c2ccccc2)c1O	5.3
O=C1N/C(=N\N=C\c2ccccc2O)SC1Cc1ccc(Br)cc1 (stereo not drawn)	7.8
CCOc1ccccc1NC(=O)CN(c1ccc(C)cc1)S(=O)(=O)c1ccc(SC)cc1	5.1
CC(=O)NC(c1ccc2c(c1)OCO2)c1ccc2cccnc2c1O (stereo not drawn)	77.3*
Cc1ccc(C2CC(C(F)(F)F)n3ncc(C(=O)N(Cc4ccccc4)Cc4ccccc4)c3N2)cc1 (stereo not drawn)	3.6
O=[N+]([O-])c1cccc(/C=N\N2CCN(C(c3ccccc3)c3ccccc3)CC2)c1	52.4*
Cc1cccc(NC(=O)Cc2ccccc2)c1	-5.5
O=C1CC(c2ccccc2)CC2=C1C(c1ccc(F)cc1)Nc1ccccc1N2 (stereo not drawn)	8.5
O=C1CC(c2ccc3c(c2)OCO3)CC2=C1C(c1cc3c(cc1Br)OCO3)Nc1ccccc1N2 (stereo not drawn)	5.8
CCOC(=O)C1=C(O)/C(=C/c2ccc(O)c(OC)c2)SC1=Nc1cccc(Cl)c1	-2.0
COc1ccc(NC(=O)CCN2C(=O)/C(=C\c3ccc(C)cc3)SC2=S)cc1	51.0*
Cc1cc(NC(=O)c2ccc(-c3ccc(Br)cc3)o2)ccc1NC(=O)c1ccco1	-8.4
O=[N+]([O-])c1ccc(C2SCCN2S(=O)(=O)c2ccc3cccc4c3c2CC4)cc1 (stereo not drawn)	6.2
COc1ccc(CC(=O)NC(Cc2ccc(OC)c(OC)c2)C(=O)O)cc1OC (stereo not drawn)	1.2
COc1ccc(C2CC(C(F)(F)F)n3ncc(C(=O)N(C)Cc4ccccc4)c3N2)cc1OC (stereo not drawn)	82.0*
CC1CC(Nc2ccccc2)c2ccccc2N1C(=O)c1ccccc1 (stereo not drawn)	0.1
COc1ccc(C2Nc3ccc(C(=O)c4ccccc4)cc3NC3=C2C(=O)CCC3)c(OC)c1 (stereo not drawn)	3.3
O=C(NCc1ccncc1)C(=O)Nc1nc(C23CC4CC(CC(C4)C2)C3)cs1	88.4*
O=C(CC(c1ccccc1)c1ccccc1)N1CCN(Cc2ccccc2)CC1	9.1
COc1ccc(CCN=CC2=C(O)CC(c3ccccc3)CC2=O)cc1OC (stereo not drawn)	7.8
CCOc1ccc(S(=O)(=O)N(CC(=O)Nc2ccccc2OCC)c2ccc(C)cc2)cc1	66.5*
SMILES	ER stress death
CC1(C)CC(CCNCc2ccccc2)(Cc2ccccc2)CCO1 (stereo not drawn)	-9.4
COc1ccc(Br)cc1/C=N\N1CCN(c2ccccc2OC)CC1	0.5
Cc1c(-c2ccccc2)nc2ccccc2c1C(=O)Nc1ccc(N(C)C)cc1	-0.8
O=C1C=C(NCCc2c[nH]c3ccccc23)CC(c2ccccc2)C1 (stereo not drawn)	53.5*
CC(C)(C)c1ccc(OCC(=O)N/N=C/c2ccc(O)c([N+](=O)[O-])c2)cc1	-28.2
O=C(CN1CC[n+]2c(-c3cccs3)csc21)c1ccccc1	58.6*
COc1ccc(C2CC(=O)C3=C(C2)Nc2ccccc2NC3c2ccc3c(c2)OCO3)cc1 (stereo not drawn)	5.1
Cc1cc(C)c(OCCCCn2ccnc2)c(C)c1	-4.5
COc1ccc(CCNC(=O)/C(=C/c2ccc(C(C)C)cc2)NC(=O)c2ccccc2)cc1OC	79.3*
CCC(C)NC(=O)c1ccc(CN(c2ccc(C)c(C)c2)S(C)(=O)=O)cc1 (stereo not drawn)	-0.5
CN1CCN(Cc2cc(CSc3ccccc3)c3cccnc3c2O)CC1	-4.1
CCOC(=O)C1=C(C)NC(=S)NC1c1ccc(O)cc1 (stereo not drawn)	-1.7
CCOc1ccccc1N1CCN(C(=O)c2cccc(Cl)c2)CC1	10.7
CC1CC(Nc2ccccc2)c2ccccc2N1C(=O)c1cccc(Br)c1 (stereo not drawn)	6.2
O=C(c1ccccc1Cl)N1CCN(C(c2ccccc2)c2ccccc2)CC1	0.7
COc1ccc(CCN=CC2=C(O)CC(C)(C)CC2=O)cc1OC	8.7
O=C(NC(c1ccccc1)c1ccc2cccnc2c1O)c1ccccc1 (stereo not drawn)	3.2
CCOC(=O)C1=C(C)N(CCOC)C(=O)/C1=C\c1ccc(O)c(OCC)c1	-4.4
N#CCC(=O)N1CCN(C(c2ccccc2)c2ccccc2)CC1	-3.6
COc1ccc(NC(=O)c2c(C)c(-c3ccc(C)cc3)nc3ccccc23)c(OC)c1	67.9*
Cc1cccc(NC(=O)C(=O)NCCC(C)C)c1	14.4
CC(=O)c1ccc(/C=C2\SC(=S)N(C)C2=O)o1	0.7
COc1ccc(CNC(=O)CSc2ccccn2)cc1	14.4
C=CCNC(=S)NNC(=O)CCn1c2ccccc2c2ccccc21	4.8
CC(C)OP(=O)(OC(C)C)C(Nc1cccc([N+](=O)[O-])c1)c1cccc([N+](=O)[O-])c1 (stereo not drawn)	5.5
SMILES	ER stress death
O=S(=O)(c1ccc(Cl)cc1)N1CCN(C2CC3CCC2C3)CC1 (stereo not drawn)	19.3
O=C(CSc1nnc(-c2cccs2)n1-c1ccccc1)c1ccccc1	3.0
O=C(Nc1ccc(Cl)cc1)C1CC(=O)N(c2cccc([N+](=O)[O-])c2)C1 (stereo not drawn)	1.7
O=C(N/N=C/c1cccc([N+](=O)[O-])c1)C(Oc1ccccc1)Oc1ccccc1	4.7
Cc1ccccc1C(=O)N1CCN(Cc2ccccc2)CC1	-1.2
CC(C)(C)NC(=O)c1cc(NC(=O)c2cccs2)cc(NC(=O)c2cccs2)c1	3.6
CCOc1ccc(/C=C(/NC(=O)c2cccc(Br)c2)C(=O)N2CCCC2)cc1	-2.7
Cc1ccc(C(=O)O/N=C(\N)c2ccccc2)cc1	-3.5
O=C1CC(c2ccc3c(c2)OCO3)CC2=C1C(c1ccc(C(F)(F)F)cc1)Nc1ccccc1N2 (stereo not drawn)	122.3*
COc1ccc(NC(=S)NC(=O)c2ccc(OC)cc2)cc1	20.0
COc1ccc(/C=C/C(=O)c2ccc(Cl)cc2)cc1[N+](=O)[O-]	-1.8
CCSC1(SCC)N=C(N)C2(C#N)C(c3ccccc3)NC3=C(CCCC3)C12C#N (stereo not drawn)	9.2
CCOc1ccc(S(=O)(=O)N(CC(=O)Nc2ccccc2CC)c2ccc(C)cc2)cc1	0.5
Cc1cc(Cl)cc(C)c1OCCCCCCn1ccnc1	54.7*
O=C(C(c1ccccc1)c1ccccc1)N1CCN(Cc2ccncc2)CC1	-2.0
COc1ccc(S(=O)(=O)N(CC(=O)Nc2cc(C)ccc2C)c2ccc(C)cc2)cc1OC	0.8
CCOc1ccc(Nc2nc(-c3c(C)nc4sccn34)cs2)cc1	93.2*
CC(C)(C)NC(=O)c1cc(NC(=O)Cc2ccccc2)cc(NC(=O)Cc2ccccc2)c1	73.0*
CCCN(c1ccccc1C)S(=O)(=O)c1ccc(Cl)cc1	5.5
O=C(O)COc1ccccc1/C=N/NC(=O)/C(=C\c1ccc2c(c1)OCO2)NC(=O)c1ccccc1	-3.8
CCOC(=O)c1ccccc1NC(=O)CN(c1ccc(C)cc1)S(=O)(=O)c1ccc(F)cc1	11.0
COc1cc(C(=S)N2CCCCC2)cc(Br)c1O	-4.4
